According to PubChem BioAssay AID624354 (Sanford-Burnham Center for Chemical Genomics, 2012):
Where “and” joins values, the source holds several entries; their conditions need not be identical. Equal values may be shown once. Among all 360,000 compounds or so, about 3,800 (1.1%) were called active.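 The calls were made as follows: active = compounds causing at least 50% loss of cell viability in the single-dose screen, relative to plate controls; inactive = the rest.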 This excerpt belongs to a sample that is enriched for actives. Where a structure was tested more than once in an assay, its records may differ in their call.

Experiment: TRAIL-exposed caspase-8 expressing cell killing – NB7+C8 cells, ATPlite luminescence, TRAIL sensitizer project, primary screen (AID 624354)
Settings: at 10 µM, stronger effect = higher value

Row | SMILES | inhibition (viability loss, TRAIL sensitization)
1 | CN1CCC(CN)(N2CCN(c3ccccc3)CC2)CC1 | 6.93% (inactive)
2 | CC(C)(C)c1nc2ccccc2c(=O)n1N1C(=O)c2ccccc2C1=O | 11.4% (inactive)
3 | CC(=C/c1ccccc1)/C=N/NC(=O)c1cc(C)oc1C | 54.5% (active)
4 | CC(C(=O)Nc1ccccc1-c1ccccc1)N1CCOCC1 (configuration not stated) | -42% (inactive)
5 | CCCOc1ccc(Cc2c(Cl)nc(SC)nc2NC)cc1 | 31.2% (inactive)
6 | CC(=O)N1Cc2cc(C(=O)NCc3cccc(F)c3)nc(-c3cccc(C4=CCCCC4)c3)c2[C@H]1CCO | 4.95% (inactive)
7 | Cc1cccc(N(Cc2ccccc2)C(=O)c2cc(S(=O)(=O)N3CCOCC3)ccc2F)c1 | 19.9% (inactive)
8 | COc1ccc(N(C(=O)c2ccc(C)cc2)S(=O)(=O)c2cccs2)cc1 | -2.28% (inactive)
9 | CSCCC(NC(N)=O)C(=O)N(C)CC(=O)Nc1ccc(C)cc1 (configuration not stated) | -24.9% (inactive)
10 | COc1ccc(N2CC(C(=O)N[C@@H](C)C(=O)N3CCCCC3)CC2=O)cc1 (some centres not stated) | 5.67% (inactive)
11 | O=C(NCc1ccccn1)[C@@H]1CCCN1C(=O)[C@@H]1CCCN1C(=O)c1ccccc1 | -14% (inactive)
12 | Cc1oc2c(c1C(=O)N1CCOCC1)C(=O)c1ccccc1C2=O | 88.8% (active)
13 | Cc1nc2ccc(N)nc2nc1C | 6.29% (inactive)
14 | COc1ccc(/C=N/N=C/c2c[nH]c(=O)c(C#N)c2Nc2ccccc2)cc1 | 19.4% (inactive)
15 | CCCCN1CC(N2CCN(Cc3cccc(C)c3)CC2)CS1(=O)=O (configuration not stated) | 4.54% (inactive)
16 | CC(=O)Nc1ccc(S(=O)(=O)NC(C)C(=O)OCCOc2ccc(F)cc2)cc1 (configuration not stated) | -1.76% (inactive)
17 | Cc1ccsc1C(=O)OCC(=O)c1cc(C)n(CC2CCCO2)c1C (configuration not stated) | 75.4% (active)
18 | COc1ccc(/C=N/Nc2ccccc2C(=O)O)cc1 | 55.9% (active)
19 | Cc1ccc(C(=O)N/C(=C/c2ccco2)C(=O)NCCc2c[nH]c3ccccc23)cc1C | -2.25% (inactive)
20 | CCCc1cc(C(=O)Nc2ccc(Cl)cn2)cs1 | 48.6% (inactive)
21 | O=C(CN1C(=O)NC2(CCOc3ccccc32)C1=O)Nc1cccc([N+](=O)[O-])c1 (configuration not stated) | -2.91% (inactive)
22 | N#CCCN(C(=O)Nc1ccc(Cl)c(Cl)c1)C1CCCCC1 | 7.87% (inactive)
23 | S=c1[nH]nc(/C=C/c2ccccc2)o1 | 0.666% (inactive)
24 | CN1CCN(c2ccc(NC(=O)c3ccc4c(c3)OCCO4)cc2Cl)CC1 | 42.3% (inactive)

Row | SMILES | inhibition (viability loss, TRAIL sensitization)
25 | CCCC(=O)Nc1ccc(C(=O)N/N=C/c2ccc[nH]2)cc1 | 93.8% (active)
26 | CCCCN(CC)C(=O)CN(C)S(=O)(=O)c1cccc2nsnc12 | 4.95% (inactive)
27 | COc1ccc(CNC(=O)COC(=O)c2sccc2C)cc1OC | -16.5% (inactive)
28 | CC(=O)N1c2ccc(S(=O)(=O)N3CCCC(C(=O)NCc4ccc(Cl)cc4)C3)cc2CC1C (configuration not stated) | 15.2% (inactive)
29 | Cc1ccc(OCCNC(=O)CN2C(=O)NC3(CCCC3)C2=O)cc1 | -18.7% (inactive)
30 | COc1ccccc1NS(=O)(=O)N(C)C | -12.4% (inactive)
31 | O=C(NC(Cc1ccc(O)cc1)C(=O)O)/C(=C/c1ccccc1)NC(=O)c1ccccc1 (configuration not stated) | -22.8% (inactive)
32 | Cn1c(=NC(=O)c2cnccn2)sc2ccccc21 | 61.8% (active)
33 | Cc1nn(-c2ccccc2)nc1C(=O)OCC(=O)N1CCCCC1C (configuration not stated) | 10.3% (inactive)
34 | COc1ccc(OC)c(NC(=O)c2ccc3c(c2)C(=O)N(c2ccc(OC(C)=O)cc2)C3=O)c1 | -0.949% (inactive)
35 | Cc1csc(NC(=O)CSc2ccc(-c3ccc(F)cc3)nn2)n1 | -13.9% (inactive)
36 | COc1cc(NC(=O)c2cncc(-c3ccc(C#N)cc3)c2)cc(C(=O)Nc2cccc(C(F)(F)F)c2)c1 | 33.4% (inactive) and 56.8% (active)
37 | NNC(=O)C1CCCn2c1nc1sc3c(c1c2=O)CCCC3 (configuration not stated) | 55.9% (active)
38 | CS(=O)(=O)c1cccc(-c2ccc3nncn3c2)c1 | 1.26% (inactive)
39 | O=S(=O)(Cc1ccccc1)c1nc2ccccc2n1Cc1ccccn1 | -8.41% (inactive)
40 | CCOC(=O)c1c(NC(=O)c2ccc(S(=O)(=O)N(C)CC3CCCO3)cc2)sc2c1CC(C)(C)NC2(C)C (configuration not stated) | 26.5% (inactive)
41 | CCC(C(=O)Nc1c(C)cccc1C)n1c(-c2cc(C)cs2)nc2ccccc21 (configuration not stated) | 9.25% (inactive)
42 | COc1ccccc1N1CCN(S(=O)(=O)c2ccc3c(c2)NC(=O)CS3)CC1 | 8.43% (inactive)
43 | Cc1cc2cc3c(cc2nc1SCC(=O)Nc1c(C)cccc1C)CCC3 | 3.78% (inactive)
44 | Cc1ccnc(NC(=O)c2ccoc2C)c1 | 11.1% (inactive)
45 | CCc1nc2ccc(C(=O)Nc3cccc(OC)c3)cn2c1N(CCC(C)C)CCN(C)C | 15.5% (inactive)
46 | COc1ccc(C2=Nc3cc(C)ccc3OC2)cc1 | 58.6% (active)
47 | O=C(CCCCCCCC(=O)N1CCCCC1)N1CCCCC1 | 1.6% (inactive)
